What follows are sequences tested against NRN1 (assay: pooled miR-30 sensor sort-seq; sequence = guide strand). Settings: shRNA.
In the case of TTGTCGTCCAGGCCCTGCGGGT, the sensor-assay potency score (higher = more potent) is reported as -1.62. For TTATCCCACATATCTTTCGCCC, the sensor-assay potency score (higher = more potent) was -1.13. TCTTGATGTTCGTCTTGTCGTC was tested, and the sensor-assay potency score (higher = more potent) was -0.712. TTGAAGACCGCATCGCACTTGC was tested, and the sensor-assay potency score (higher = more potent) was 0.325. Work on TGATGTTCGTCTTGTCGTCCAG yielded a sensor-assay potency score (higher = more potent) of -0.489. Work on TCAGTGAAATATATCTGCCGTT yielded a sensor-assay potency score (higher = more potent) of -1. TTCTTTTCTCAGTTTATCCCAC showed a sensor-assay potency score (higher = more potent) of -0.535. In the case of TCGTCTTGTCGTCCAGGCCCTG, the sensor-assay potency score (higher = more potent) is reported as -1.79. With TTGATGTTCGTCTTGTCGTCCA the sensor-assay potency score (higher = more potent) was 0.18. With TTGGATGTTGAGGTTTTTGGAT the sensor-assay potency score (higher = more potent) was -0.637. For TTCGTCTTGTCGTCCAGGCCCT, the sensor-assay potency score (higher = more potent) was -0.542. With ATCAGTGAAATATATCTGCCGT the sensor-assay potency score (higher = more potent) was -0.0404.

The sequences below were run against NRTN in the same assay as above. Settings: shRNA.
Work on TATCTCAGTACAGTTATCGCGA yielded a sensor-assay potency score (higher = more potent) of 0.0428. ATGGACAGCACGGAGCTGCAGA was tested, and the sensor-assay potency score (higher = more potent) was -1.37. Work on TCCTCGTAGGCCGTCGGGCGGC yielded a sensor-assay potency score (higher = more potent) of -1.9. With TCTCAGTACAGTTATCGCGAGA the sensor-assay potency score (higher = more potent) was -1.15. TGCACCGTGTGGTAGCGGCTGT showed a sensor-assay potency score (higher = more potent) of -1.01. For TCGTCGCAGCCCGAGGTCGTAG, the sensor-assay potency score (higher = more potent) was -1.65. With TAGCGGAACAGCACCGTCTCGT the sensor-assay potency score (higher = more potent) was -0.209. In the case of TGGCGCAGTCGTCGCAGCCCGA, the sensor-assay potency score (higher = more potent) is reported as -1.96. In the case of TCGTCCTCGTAGGCCGTCGGGC, the sensor-assay potency score (higher = more potent) is reported as -1.36. AACAGCACCGTCTCGTCGGACG showed a sensor-assay potency score (higher = more potent) of -1.59.

These sequences were tested against NRXN1 in the same assay as above. Settings: shRNA.
TTGAACTTCAGCCATTTGCCGG gave a sensor-assay potency score (higher = more potent) of -0.927. TATCATTGAGGTTATAGCCAGC was tested, and the sensor-assay potency score (higher = more potent) was -0.792. Work on AAGATTGACATAATCAGCCGAT yielded a sensor-assay potency score (higher = more potent) of 0.46. TAAGTTTATATTATGTCTCAGA showed a sensor-assay potency score (higher = more potent) of -0.557. Work on TTTTGAGACAAGTCGTAGCAGA yielded a sensor-assay potency score (higher = more potent) of -0.143. Work on ATTGTTGCAAGCACACACCTTG yielded a sensor-assay potency score (higher = more potent) of -0.22. Sequence TTTCTTTAGCTACTCCTCCTAT has a sensor-assay potency score (higher = more potent) of -0.523. TAGAATTAATCCATCTAGGGAT was tested, and the sensor-assay potency score (higher = more potent) was -0.432. TATTTCTATACAAGTGTCCATT gave a sensor-assay potency score (higher = more potent) of -1.16. TAAAGATATATGTCGTCCCAGG was tested, and the sensor-assay potency score (higher = more potent) was -1.02. In the case of TATTTTTATATACAACCTCTTT, the sensor-assay potency score (higher = more potent) is reported as -1.15. Sequence TTTGTGTCAATCTTTACAGTGT has a sensor-assay potency score (higher = more potent) of 0.163.

The sequences below were run against NT5C3L in the same assay as above. Settings: shRNA.
Sequence TTTCCATTATATGCAAACCTGC has a sensor-assay potency score (higher = more potent) of -1.3. With TAGCCCGTTGACCACATCCAGA the sensor-assay potency score (higher = more potent) was -1.7. Sequence ATTGGACTCTCTAACCACCTGG has a sensor-assay potency score (higher = more potent) of 0.547. For TTGGACTCTCTAACCACCTGGG, the sensor-assay potency score (higher = more potent) was 0.443. With TCAGAAATCACCTGTAACCGGT the sensor-assay potency score (higher = more potent) was -0.094. With AAACTTCTGAATCTTCTGCTGA the sensor-assay potency score (higher = more potent) was -0.000526.

Reference: the OligoGym collection
